Hits are enriched below; roughly 27% of the tested compounds scored in any of these assays.
sEH act: increases human soluble epoxide hydrolase activity. P34913. purified human sEH enzymatic activity, activator screen. activation, % at 2 µM. 91,000 tested, 0.04% active. AID 717; in the data active means activation above about 37%
CYP2C9 inh: blocks human cytochrome P450 2C9 | CYP2C9 Supersomes, luciferin-H conversion, luminescence | inhibition, % at 5 µM | 96,000 tested, 20% active | AID 777;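 active means blocking of liver enzyme CYP2C9 beyond about 50% at 5 µM, limit read from the data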
Target sequence (P11712 whole entry, looked up): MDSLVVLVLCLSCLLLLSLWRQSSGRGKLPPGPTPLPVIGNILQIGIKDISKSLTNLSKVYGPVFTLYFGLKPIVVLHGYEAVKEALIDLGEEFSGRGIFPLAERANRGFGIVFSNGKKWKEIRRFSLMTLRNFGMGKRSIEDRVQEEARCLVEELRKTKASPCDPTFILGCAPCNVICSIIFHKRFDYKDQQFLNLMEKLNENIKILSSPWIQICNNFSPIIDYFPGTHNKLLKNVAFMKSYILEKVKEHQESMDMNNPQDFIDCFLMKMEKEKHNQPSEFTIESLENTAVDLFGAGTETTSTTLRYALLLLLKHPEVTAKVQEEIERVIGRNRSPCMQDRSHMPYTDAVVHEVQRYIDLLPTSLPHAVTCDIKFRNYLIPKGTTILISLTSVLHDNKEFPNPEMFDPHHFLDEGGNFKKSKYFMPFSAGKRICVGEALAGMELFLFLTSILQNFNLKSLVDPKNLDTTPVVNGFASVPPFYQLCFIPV
CYP2C19 inhib: human CYP2C19 inhibition; inhibition, % at 5 µM; CYP2C19 Supersomes, luciferin-H EGE luminescence, 30 min; P33261; 96,000 tested, 21% active;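 active means CYP2C19 inhibition above a set limit at 5 µM in the primary screen, cut at about 50% in these data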
sEH inhibitor: blocks human soluble epoxide hydrolase activity | P34913 | recombinant human sEH enzymatic activity assay | inhibition, % at 2 µM | 91,000 tested, 0.34% active; in the data active means inhibition above about 80%
CYP2C9 act: CYP2C9 (human) activation; P11712; recombinant CYP2C9, luciferin-H conversion, luminescence; hits give high values; factor 1 = untreated enzyme, 0 = blocked; activation factor at 5 µM; 96,000 tested, 1.4% active;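 active means activation factor of 2 or more for CYP2C9 at a 5 µM dose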
CYP2C19 act: cytochrome P450 2C19 (human) activation; P33261; recombinant CYP2C19, luciferin-H EGE luminescence; hits give high values; 0 = fully inhibited enzyme, 1 = untreated enzyme; activation factor at 5 µM; 96,000 tested, under 10 active;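 active means activation factor of at least 2 at 5 µM in the primary screen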
A number is an active result; i = inactive; nt = not tested or not shown.

SMILES	sEH act	CYP2C9 inh	CYP2C19 inhib	sEH inhibitor	CYP2C9 act	CYP2C19 act
Cc1cccc(N/C(=N\S(=O)(=O)c2ccccc2)C(F)(F)F)c1	i	56	i	i	i	i
N#CCC(=O)N/N=C/c1ccc(Sc2nc3ccccc3s2)o1	i	i	78.3	i	i	i
CC(=O)c1cc(F)c(N2CCN(C(=O)COc3ccccc3F)CC2)cc1C	i	nt	nt	i	nt	nt
CCN(CC)S(=O)(=O)c1cccc(-c2nnc(SCC#N)n2Cc2ccccc2)c1	nt	i	i	nt	i	i
Cc1nc2cc(CO)ccc2n1C	i	i	i	i	i	i
O=C(COc1ccc(F)cc1)Nc1nccs1	i	nt	nt	i	nt	nt
CCOC(=O)Cn1c(CN2CCN(c3cccc(Cl)c3)CC2)nc2c1c(=O)[nH]c(=O)n2C	i	nt	nt	i	nt	nt
Cc1ccc(NC(=S)NC(NC(=O)c2ccco2)C(Cl)(Cl)Cl)cc1 (stereo unspecified)	i	92.4	i	i	i	i
COc1ccc(-c2cnc3nc[nH]c(=O)c3n2)cc1	i	nt	nt	i	nt	nt
Cc1onc(-c2c(F)cccc2Cl)c1C(=O)Nc1cccc2nsnc12	i	54	i	i	i	i
Cc1cc(C(=O)OCC(=O)Nc2ncc(C(F)(F)F)cc2Cl)c(C)o1	nt	i	i	nt	i	i
CCc1ccc(NC(=O)CSc2nc3n[nH]c(C)c3c(=N)n2-c2cccc(OC)c2)cc1	i	nt	nt	i	nt	nt
Cc1ccccc1NC(=O)COc1nsnc1N1CCOCC1	i	i	60.2	i	i	i
Cc1occc1-c1nnc(SCC(=O)N2c3ccccc3CCc3ccccc32)n1C	i	i	i	i	i	i
N#Cc1ccc2ccn(CC(=O)NCc3ccccc3)c2c1	i	59	87	i	i	i
Cc1sc2ncn(CCn3cnc4sc(C)c(C)c4c3=O)c(=O)c2c1C	i	74	86	i	i	i
CCC(CC)c1nnc(NC(=O)c2ccc3ccccc3n2)s1	i	nt	nt	i	nt	nt
CCOc1cccc(N2C(=O)CC(N(CCc3ccc(OC)c(OC)c3)C(=O)CC)C2=O)c1 (stereo unspecified)	i	i	i	i	i	i
Cc1sc2ncnc(SCC(=O)N3CCCC3=O)c2c1C	i	62.7	58.7	i	i	i
CCOCC(=O)Nc1c(C(=O)Nc2ccc(OC)cc2OC)oc2ccccc12	i	70.6	i	i	i	i
COC(=O)C1=C(C(=O)c2ccc(C)cc2)C(c2ccc(OC)c(OC)c2)n2nnnc2N1 (stereo unspecified)	i	i	i	i	i	i
O=C(CSc1n[nH]c(-c2ccco2)n1)N1c2ccccc2Sc2ccccc21	nt	52	i	nt	i	i
Cc1ccc(C)c(S(=O)(=O)C(C#N)c2nc3ccccc3nc2N2CCCC2)c1 (stereo unspecified)	i	i	i	i	i	i
CCn1c(=O)cc(SCC(=O)N(C)Cc2ccccc2)c2ccccc21	i	i	56	i	2	i
O=C1NCCc2c1[nH]c1c(Cl)ccc(Cl)c21	i	i	i	i	2.4	i
SMILES	sEH act	CYP2C9 inh	CYP2C19 inhib	sEH inhibitor	CYP2C9 act	CYP2C19 act
CC(=O)Nc1ccc(S(=O)(=O)N(CCO)Cc2ccccc2)cc1	i	71	56	i	i	i
Cc1ccc(-n2nnc3c(=O)n(Cc4cccc(C)c4)cnc32)cc1	i	i	i	i	i	i
CN1C(=O)NC(c2ccccc2)C2=C1CN(c1ccc3ccccc3c1)C2=O (stereo unspecified)	i	i	i	i	i	i
O=C(CCn1[nH]c(=O)c2ccccc2c1=O)OC1CCCCC1	i	i	81	i	i	i
O=c1nc(N2CCOCC2)ccn1Cc1ccc(Br)cc1	i	i	i	i	i	i
COc1cccc(COc2cc3ccccc3nc2C)c1	i	78	i	i	i	i
O=C(CSc1nc2ccccc2o1)Nc1nc2ccccc2s1	i	i	i	i	i	i
CCOc1ccc(S(=O)(=O)NCc2ccccn2)cc1	i	i	74.1	i	i	i
Oc1oc(-c2ccccc2)nc1C=NCc1ccccc1	i	69	78	i	i	i
O=C(C1CCCN(Cc2ccccc2Br)C1)N1CCCCC1 (stereo unspecified)	i	i	i	i	i	i

High-throughput results from PubChem BioAssay.
